Source: PubChem BioAssay (NCI)
“And” between values parts separate entries of the source, which are not always exact repeats. Equal values may be shown once. About 83,000 compounds went through this panel and 20% of them were active in at least one assay; those are over-represented in the sample as a whole.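 Cells were grown in 96-well plates and exposed to the test compound at a single concentration for 48 hours; results are reported as percent growth, with values below 10 considered active.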 A number with no mark means an inactive call. The source made the active and inactive calls.

The molecules below were run on MDA-MB-468 breast (assay: NCI-60 one-dose screen, 48 h (100 = growth as untreated, 0 = no growth, -100 = all killed)). Details: 10 µM unless noted.

Row | SMILES | growth
1 | CCCCCCC(=O)Nc1ncc(Cc2ccc(C)cc2)s1 | 28.4%
2 | COc1ccc(C2CC(n3ccnc3)c3cc(OC)c(OC)c(OC)c32)cc1O (stereo unspecified) | 78.6%
3 | Cn1ccnc1C(=O)/C=C/c1ccc(NC(=O)c2c(F)c(F)c(F)c(F)c2F)cc1 | 92.1%
4 | CC1=C(/C=C/C(C)=C/C=C/C(C)=C/C(=O)O)C(C)(C)CCC1 | 99.9% and 110%
5 | CN1CCN(C(=O)c2ccc(NC(=O)c3cc4c(nn3)NCCN4Cc3cc(Cl)ccc3Cl)cc2)CC1 | 60.9%
6 | CN(C)CCC(CCN(C)C)(C(=O)O)c1ccccc1 | 102%
7 | Clc1nc(-c2ccccn2)nc2sc3c(c12)CCCCCC3 | -84.3% (active)
8 | CCN(CC)c1ccc(/C=C/C=C2\NC(=O)NC2=O)cc1 | -5.35% (active)
9 | CC(=O)OC[C@]1(C)C=C2C(=O)[C@](C)(O)C3(CC3)C(C)=C2[C@H]1OC(C)=O | 21.6%
10 | NC(=NCCCOc1ccc(F)cc1)Nc1ccc(Cl)c(Cl)c1 | 41%
11 | C=CN(C(=O)N1CCN(c2cc3c(cc2F)c(=O)c(C(=O)O)cn3C2CC2)CC1)c1nc(-c2ccc(Cl)cc2)cs1 | 76.3%
12 | O=c1ccc2nc(-c3ccccc3)nn(-c3ccccc3)c-2c1 | -81.6% (active)
13 | CC(C)(C)c1cc(Br)cc(C(C)(C)C)c1O | 110%
14 | Fc1cc(F)cc(C(c2c[nH]c3ccccc23)c2c[nH]c3ccccc23)c1 | 111%
15 | COc1ccc(S(=O)(=O)n2cc(C=O)c3ccccc32)c(OC)c1 | 84.7%
16 | CCOC(=O)C(=O)Nc1ccc2c(ccn2C(=O)c2cccc(F)c2)c1 | 89.5%
17 | CC(=O)N[C@@H](CNC(=O)c1cc(NC(=O)c2cc(NC(=O)c3cc(NC(=O)c4nccn4C)cn3C)cn2C)cn1C)CC(=O)Nc1cn(C)c(C(=O)Nc2cc(C(=O)Nc3cc(C(=O)Nc4cc(C(=O)NCCCN(C)CCCNC(=O)c5cccc(C(=O)O)c5)n(C)c4)n(C)c3)n(C)c2)n1 | 71.5%
18 | COc1cc(OC)c(C(=O)/C=C/c2cccc(C(F)(F)F)c2)c(OC)c1 | -9.39% (active)
19 | NC(=O)c1cc(Cl)ccc1NC(=O)COc1ccccc1 | 21%
20 | COc1ccc(/C=N/C2=C(C#N)C(c3cccc(Cl)c3)c3c(ccc4ccccc34)O2)cc1 (stereo unspecified) | 3.32% (active)
21 | COc1cnc2c(c1)C(=O)c1c-2n(CCCN2CCCC2)c(=O)c2cc([N+](=O)[O-])ccc12 | -41.1% (active)
22 | CCCC[P+](c1ccccc1)(c1ccccc1)c1ccccc1 | -6.92% (active)
23 | O=C(CN1C(=O)S/C(=C\C(Cl)=C\c2ccccc2)C1=O)NCCCn1ccnc1 | -28.2% (active)
24 | COc1ccc(N/N=C/c2c(-c3ccc(S(C)(=O)=O)cc3)nc3ccccn23)cc1 | 58.2%
25 | CCCCCCNC(=O)Oc1ccc(/C(=C(/C)Cc2ccc(OC)cc2)c2ccc(OCCN(C)C)cc2)cc1 | 62.9%
26 | COc1ccc(CNCCN2C(=O)c3ccc4c5c(ccc(c35)C2=O)C(=O)N(CCNCc2ccc(OC)cc2)C4=O)cc1 | -94.3% (active)
